From PubChem BioAssay AID2058 (Sanford-Burnham Center for Chemical Genomics, 2009) come the findings set out here.

The whole screen tested about 290,000 compounds, of which about 150 (0.052%) were called active. The list comes from a sample in which actives are over-represented; it also holds similar structures and randomly drawn compounds. Results with a measured potency or affinity are listed apart. Unmarked numbers belong to inactive results.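 How the source made its calls: active means inhibition of at least 50% with at least 30 cells and total cytoplasm GFP at most 10,000,000; inconclusive means under 30 cells or total GFP of 10,000,000 plus; inactive means the rest.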

Sequence of G-protein coupled receptor 35 (Homo sapiens) (Q9HC97 whole entry, looked up): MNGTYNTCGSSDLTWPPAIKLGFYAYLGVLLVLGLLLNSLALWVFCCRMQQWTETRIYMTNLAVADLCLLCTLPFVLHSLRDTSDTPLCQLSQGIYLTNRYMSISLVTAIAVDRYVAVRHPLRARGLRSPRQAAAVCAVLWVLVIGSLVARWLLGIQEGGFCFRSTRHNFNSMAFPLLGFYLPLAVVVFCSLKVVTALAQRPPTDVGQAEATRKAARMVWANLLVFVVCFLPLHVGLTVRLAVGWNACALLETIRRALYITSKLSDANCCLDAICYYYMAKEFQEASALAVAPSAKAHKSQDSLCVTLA

The assay concerns the target G-protein coupled receptor 35 (Homo sapiens) (UniProt Q9HC97). The experiment in a line: inhibition of zaprinast-stimulated GPR35 beta-arrestin translocation – imaging, U2OS, beta-arrestin-GFP, zaprinast agonist, primary screen (AID 2058). The note with it: zaprinast antagonism, at 10 µM, active compounds read high.
On to `CCN(C(=O)Cc1c(C(=O)O)n(C)c2ccccc12)c1cccc(C)c1`, for which the inhibition (commonly the relative decrease from the control value, in per cent) was 6.8%. `Cc1ccc(NC(=O)COc2ccccc2C(=O)Nc2ccccc2)cc1Cl`: the inhibition is -17.7%. As for `O=C(CCN1C(=O)/C(=C/c2ccc(Cl)cc2)SC1=S)Nc1cccc(C(=O)O)c1`, the figure is 1.5%. As to `CC(C)Cn1c(N)c(C(=O)COC(=O)/C=C/c2cccs2)c(=O)n(C)c1=O`, the inhibition is 12.1%. Turning to `CCOC(=O)CC1C(=O)NCCN1c1nc2ccc(C)cn2c(=O)c1/C=C1\SC(=S)N(CC(C)C)C1=O` (configuration not stated), the inhibition was 21.7%. For the compound `CN(C)/C=C1\C(=O)ON=C1c1ccccc1`, the inhibition was -9.5%. In the case of `O=C(Nc1cccc(-c2cn3ccccc3n2)c1)c1cc2ccccc2oc1=O`, the inhibition is -3.4%. The result for `NNC(=O)c1sc(-c2ccc(Cl)cc2)cc1N` reads 10.1%.

With `CCOC(=O)C1CCN(C(=O)CSc2ccccc2)CC1`, the inhibition is -1.8%. Consider `CCOc1ccc(/C=N/NC(=O)Cc2csc(Nc3cccc(C(F)(F)F)c3)n2)c(OCC)c1`, for which the inhibition was -0.3%. As for `Cc1cccc(N=Cc2[nH]c3ccc(Br)c(Cl)c3c2O)c1`, the figure is 54% (active); as for `CC1CCCC(C)N1C(=O)c1cc2ncc(CCCl)cn2n1` (configuration not stated), -11.5%; as for `COC(=O)CSc1nc2ccc(NC(=O)c3ccccc3C(=O)N3CCOCC3)cc2s1`, -10.4%.

`O=C(CCCC(=O)N(c1ccc(F)cc1)C(C(=O)NC1CCCC1)c1ccc(O)cc1)Nc1ccccn1` (configuration not stated): the inhibition is 6.8%. In the case of `CC(=O)N(Cc1cc2c(C)cc(C)cc2[nH]c1=O)C1CCCCC1`, the inhibition is 1.4%. In the case of `O=C(Nc1ccc(C2=NCCN2)cc1)c1ccc(C(=O)Nc2ccc(C3=NCCN3)cc2)c([N+](=O)[O-])c1`, the inhibition is -3.6%.

Take `COc1cc(C(=S)N2CCOCC2)ccc1OC(=O)c1cc([N+](=O)[O-])c(C)c([N+](=O)[O-])c1`: the inhibition was 10.7%. The result for `O=C(Cc1cccc2ccccc12)Nc1cc(Cl)ccc1C(=O)O` reads -3.5%; that for `Cc1ccc(OC(C)C(=O)Nc2ccc(S(=O)(=O)Nc3nccs3)cc2)cc1` (configuration not stated), -8.6%. Consider `N#CC1=C(N)C(C#N)(C#N)[C@H](c2cccnc2)[C@H]2CN(C(=O)OCc3ccccc3)CC=C12`, for which the inhibition was 0.1%. Turning to `COc1ccc(COc2ccccc2C(=O)Nc2ccccn2)cc1[N+](=O)[O-]`, the inhibition is 15.8%.

Take `O=C(CCN1C(=O)/C(=C/c2cccs2)SC1=S)Nc1ccc(C(=O)O)c(O)c1`: the inhibition was -2.6%. For `CC1(C)Cc2ccccc2/C(=C/C(=O)N2CCCCCC2)N1`, the inhibition was 7.4%. As for `CC1CCN(S(=O)(=O)c2cccc(S(=O)(=O)N3CCCC3)c2)CC1`, the figure is 4.8%. The result for `N/C(=N\OC(=O)COc1ccccc1)c1ccncc1` reads -1.4%.

Turning to `COCCCNC(=S)N(CCCN(C)C)Cc1cc2cc3c(cc2[nH]c1=O)OCCO3`, the inhibition was -7.4%. With `Cc1ccc(/C=C(/C#N)C(=O)NC(C)c2ccccc2)o1` (configuration not stated), the inhibition was -7.7%. In the case of `O=C(CCN1C(=O)/C(=C\c2ccccc2)SC1=S)Nc1ccc(C(=O)O)cc1`, the inhibition was 27.2%. The result for `Cc1ccc(C2(COC(=O)C(C)C)CO2)c(OC(=O)C(C)C)c1` (configuration not stated) reads 10.9%; that for `Cc1ccc(OCCC(=O)NCCc2ccc(S(N)(=O)=O)cc2)cc1`, 21.9%. As for `NS(=O)(=O)c1ccc(CCNC(=O)CCCOc2ccccc2)cc1`, the figure is 3.9%. On to `O=Cc1[nH]c2ccccc2c1N(C(=O)CCl)c1ccccc1`, for which the inhibition is -1.1%. The result for `O=C(OCc1cc(Cl)ccc1OC(F)F)c1ccc([N+](=O)[O-])o1` reads 8.7%; that for `COc1cccc(Nc2nc(N)c([N+](=O)[O-])c(N3CCOCC3)n2)c1`, 0.4%; that for `COC(=O)c1cc(-c2ccc(Cl)cc2)n[nH]1`, 10.8%. As for `CC(C)c1cc(=O)oc2c3c4c(cc12)CCCN4CCC3`, the figure is -1.4%; as for `O=C(CCN1C(=O)S/C(=C\c2ccc(Cl)cc2)C1=O)Nc1ccc(C(=O)O)cc1`, 4.2%. As for `CC(=O)Nc1cccc(NC(=O)Cc2ccc3ccccc3c2)c1`, the figure is 0.8%; as for `Cc1ccc2oc(C(=O)Nc3ccc(S(=O)(=O)Nc4ncccn4)cc3)c(C)c2c1`, 18.7%.

Turning to `CCc1ccc(/C=C2/SC(=S)N(CCC(=O)Nc3cccnc3)C2=O)cc1`, the inhibition was -11.4%.

As to `Oc1ccc(-c2sc(Nc3ccccc3)n[n+]2-c2ccc(F)cc2)cc1`, the inhibition is 10.2%. With `O=C(CCN1C(=O)/C(=C/c2ccc3c(c2)OCO3)SC1=S)Nc1ccccc1`, the inhibition was 15.7%. `NS(=O)(=O)c1cccc(C(=O)NC2CCSc3ccccc32)c1` (configuration not stated): the inhibition was -7.4%.

In the case of `O=C(CCCN1C(=O)/C(=C\c2cccs2)SC1=S)Nc1cccc(C(=O)O)c1`, the inhibition is 0.3%. The result for `O=S(=O)(Nc1ccc(N=Nc2ccc(O)c3ccccc23)cc1)c1ccccc1` reads 70.3% (active); that for `Cc1ccc(Cn2ncc3c(N4CCN(c5ccc(C)cc5)CC4)ncnc32)cc1`, 1.6%; that for `O=C(CSc1nnc(C2CCCCC2)o1)N1CCCCC1`, 11.7%. As for `CN1CCc2c(sc3nc(NN)n(Cc4ccccc4)c(=O)c23)C1`, the figure is 12.8%. The result for `CCOc1ccc(/C=C2\SC(=S)NC2=O)cc1OC` reads -8%; that for `Cc1ccsc1-c1nc(C(N)=O)c2[nH]c(=O)n(-c3ccc(Cl)cc3)c2n1`, -1.2%. For `Cc1ccc(NC(=O)c2nc[nH]c2C(=O)N[C@@H](C)c2ccccc2)cc1`, the inhibition is 53.8%. On to `C=CCn1c(SCC(=O)N(C)C2CCS(=O)(=O)C2)nnc1-c1ccncc1` (configuration not stated), for which the inhibition was 11.4%. For the compound `Cc1ccc(C2C3CSCC=C3C(C#N)=C(N)C2(C#N)C#N)cc1` (configuration not stated), the inhibition was 1.6%.

Take `Cc1cccc(Oc2ncnc3onc(C)c23)c1`: the inhibition was -0.9%. As for `CC1(C)CC(NCCN2CCN(C3=CC(=C(C#N)C#N)CC(C)(C)C3)CC2)=CC(=C(C#N)C#N)C1`, the figure is -1%. `CC(NC(=O)Cn1nc(C(=O)O)c2ccccc2c1=O)C12CC3CC(CC(C3)C1)C2` (configuration not stated): the inhibition was 8%. The result for `COc1cccc(/C=C2/SC(=S)N(CCCC(=O)Nc3ccc(O)cc3)C2=O)c1` reads 24%.
